Test results published in PubChem BioAssay (NCATS).
Records with an inconclusive call do not appear. A call without a number means that no potency is given here. The source made the active and inactive calls. The call rests on the fitted dose curve; in most records, active means well fitted inhibition curve with a large enough effect in the signal ratio, with a control signal flat (not every such curve was filed as active); inconclusive means small, poorly fitted or top-dose-only effect, or effect the other way, or a change in a side signal; inactive means flat fitted curve, though single readings scatter; the % refers to the signal ratio.

Experiment: qHTS Assay for Identification of Small Molecule Antagonists for NFkB Signaling Pathway (AID 895)
Conditions: NFkB beta-lactamase reporter cells, FRET ratio 460/530, stimulated with 10 pM TNF alpha; series mostly up to 38.3 µM
Experimental: NIH Molecular Libraries Screening Centers Network [MLSCN]
NIH Chemical Genomics Center [NCGC]
The TNF alpha/NFkB signaling pathway was assayed in NFkB-bla cells (Invitrogen), a ME-180 cervical carcinoma line containing a stably integrated beta-lactamase reporter gene controlled by a NFkB response element. […] The assay was screened at the EC50 of TNF alpha activation to identify inhibitors of TNF alpha/NFkB signaling.
NCGC Assay Protocol Summary:
Cells were trypsinized, washed in assay medium (AM, OPTI MEM with 0.5% fetal bovine serum, 0.1 mM nonessential amino acids, 1 mM sodium pyruvate, 10mM HEPES pH 7.3, 100U/ml penicillin, and 100 ug/ml streptomycin) and plated at 1000 cells/5 uL/well into black clear-bottom 1536 well plates. After an overnight incubation at 37 C and 5% CO2, 23 nL of compound were delivered by a pin tool, 1 uL of TNF alpha (10 pM final concentration in AM) was added and plates were incubated at 37 C for 5 hrs. One uL of LiveBLAzerTM detector mix (Invitrogen) was added, the plates incubated at room temperature for 2 hrs, and fluorescence intensity at 460 and 530 nm emission was measured at 405 nm excitation by an Envision (Perkin Elmer).
Potency means the concentration at half of the fitted maximal effect.

SMILES | Potency
C[C@](N)(Cc1ccc(O)c(O)c1)C(=O)O | inactive
CS(=O)(=O)Nc1ccc([N+](=O)[O-])cc1Oc1ccccc1 | inactive
COc1cc2c(c(OC)c1OC)-c1ccc(OC)c(=O)cc1[C@@H](NC(C)=O)CC2 | inactive
Cn1cnc2c1c(=O)[nH]c(=O)n2C | inactive
Cn1c(=O)c2[nH]cnc2n(C)c1=O | inactive
COc1ccc(C2CNC(=O)C2)cc1OC1CCCC1 (stereo not given) | inactive
Nc1nnc(-c2cccc(Cl)c2Cl)c(N)n1 | inactive
CCOC(=O)C(C)(C)Oc1ccc(Cl)cc1 | inactive
CN(C)CCCN1c2ccccc2CCc2ccc(Cl)cc21 | inactive
COc1ccc2[nH]cc(CCNC(C)=O)c2c1 | inactive
O=C(C1CCCCC1)N1CC(=O)N2CCc3ccccc3C2C1 (stereo not given) | inactive
O=C1c2c(O)ccc(O)c2C(=O)c2c(NCCNCCO)ccc(NCCNCCO)c21 | 2000 nM (active)
CN(C)c1nc(N(C)C)nc(N(C)C)n1 | inactive
NC(=O)OCC(COC(N)=O)c1ccccc1 | inactive
CCC1(c2ccccc2)C(=O)NCNC1=O | inactive
